# MITF primary: inhibitors of human MITF; O75030; hit rate 0.91% among 650,000; inhibition, % at 2.6 µM; AlphaScreen MITF homodimerization, bead proximity signal; in the data active = inhibition above about 50%;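 note: 0% = vehicle wells with protein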
# Target sequence (O75030 whole entry, looked up): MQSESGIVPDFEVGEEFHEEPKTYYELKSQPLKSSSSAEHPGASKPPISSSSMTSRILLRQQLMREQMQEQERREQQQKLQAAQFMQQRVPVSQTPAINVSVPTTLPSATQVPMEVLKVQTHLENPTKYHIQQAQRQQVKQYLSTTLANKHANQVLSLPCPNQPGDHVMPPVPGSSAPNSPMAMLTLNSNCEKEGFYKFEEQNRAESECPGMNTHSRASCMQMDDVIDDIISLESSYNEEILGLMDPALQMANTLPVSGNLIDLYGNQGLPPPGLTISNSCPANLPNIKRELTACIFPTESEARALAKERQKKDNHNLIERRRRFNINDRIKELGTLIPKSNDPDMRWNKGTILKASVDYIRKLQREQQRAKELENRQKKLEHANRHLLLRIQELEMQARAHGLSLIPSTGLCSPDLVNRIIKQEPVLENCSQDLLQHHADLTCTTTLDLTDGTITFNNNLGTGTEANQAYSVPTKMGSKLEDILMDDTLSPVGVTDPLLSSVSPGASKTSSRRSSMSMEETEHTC
# GPR151 activ: activates the human receptor GPR151 | AID 1508602 | Q8TDV0 | PathHunter beta-arrestin GPR151 cells, luminescence | activation, % at 11.2 µM | hit rate 1% among 650,000; in the data active = activation above about 4.9%;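 note: 0% = median of compound wells and 100% = cells with positive control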
# TEAD-YAP block: TEAD-YAP interaction inhibition; HEK-TIYL cells, TEAD-Gal4/YAP UAS-luciferase luminescence; inhibition, % at 9.12 µM; hit rate 1.4% among 640,000; in the data active = inhibition above about 32%;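 note: 0% = median of test compound wells and 100% = reference inhibitor wells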
# FBW7 act: human FBW7 E3 ligase activation, primary screen | Q969H0 | AlphaScreen FBW7–phospho-cyclin E peptide binding, activator screen | normalized activity (activation), % at 26.1 µM | hit rate 0.13% among 650,000 | AID 1259310; in the data active = normalized activity above about 1.9%;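 note: purified mutant Fbw7 with reduced substrate affinity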
# GPR151 conf act: human GPR151 activation, confirmation screen; shares compounds with GPR151 activ; GPR151 PathHunter beta-arrestin cells, luminescence, 90 min; % of EA-reagent control over plate median; activation, % at 11.2 µM; 6,700 tested, under 10 active; AID 1508609;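 active = mean percent activation across replicates above the confirmation screen cutoff of 4.91%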
# GPR119 counter: GPR119 activation, counter-screen for GPR151 activators | shares compounds with GPR151 activ | GPR119 PathHunter beta-arrestin cells, luminescence, 90 min; 0 = compound-well median, 100 = enzyme-acceptor control | activation, % at 11.2 µM | hit rate 0.3% among 6,700 | AID 1508611;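 active = mean percent activation in the counterscreen above 29.09%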;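 note: counterscreen on off-target GPR119 to flag nonselective hits from the GPR151 activator screen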
# Starred values were filed as active, the others as inactive; · = not tested or not shown; ! = a repeat was not active. This is a sample that favours compounds with a hit; in the whole collection about 3.5% have one here.
SMILES,MITF primary,GPR151 activ,TEAD-YAP block,FBW7 act,GPR151 conf act,GPR119 counter
N#Cc1c(C(F)(F)F)cc(-c2cccs2)nc1SC1CC(=O)N(c2ccccc2)C1=O (stereo unspecified),-3,5.1*,0,1,0,7
Cc1ccc(O)c(N/C=C/C(=O)c2ccc(F)cc2)c1,13,-1,-57,0,·,·
Cc1nc2scc(C)n2c(=O)c1NC(=O)CC1CCCC1,-6,1,8,0,·,·
O=C(Cn1cc(C(=O)c2ccccc2)c(=O)c2ccccc21)Nc1ccc2c(c1)OCCO2,-5,6.6*,7,0,0,6
CN1CCN(CCCN2c3ccccc3Sc3ccc(S(=O)(=O)N(C)C)cc32)CC1,-5,5.4*,·,0,-1,-7
O=C(CC1(O)C(=O)Nc2ccc(Cl)cc21)c1ccc2c(c1)OCO2 (stereo unspecified),-13,0,-7,0,·,·
COc1ccc(C(=O)OCC2CC(c3ccccc3)=NO2)cc1OC (stereo unspecified),-1,0,-7,0,·,·
Cn1nnc2cc(NC(=O)Nc3ccc(Br)cc3)ccc21,0,5.9*,-92,0,0,1
Cc1nonc1N=NN(Cc1ccc([N+](=O)[O-])cc1)c1nonc1C,9,7.4*,8,0,0,-5
CC1CN(C(=O)C2CCN(S(=O)(=O)c3ccccc3[N+](=O)[O-])CC2)CC(C)O1 (stereo unspecified),-2,-1,-10,0,·,·
CC(=O)c1ccc(NC(=O)C(Cc2ccccc2)n2cccc2)cc1 (stereo unspecified),7,5.2*,5,0,-1,6
O=C(NCC1CCCN(Cc2ccc(CO)o2)C1)c1ccc(-c2ccccc2)cc1 (stereo unspecified),10,16*,-6,0,0,-7
Nc1cccc2c1C(=O)N(C(=O)c1ccc(Oc3ccccc3)cc1)C2=O,2,1,-77,0,·,·
CCOC(=O)COc1cccc2c(=O)n(CC(=O)Nc3ccccc3F)ccc12,-10,0,2,0,·,·
COc1cccc(-c2noc(C3CCCN(S(=O)(=O)c4ccc(Cl)cc4)C3)n2)c1 (stereo unspecified),-9,0,1,0,·,·
Cc1nn(C)c(C)c1-c1nc(N)c2ncn(C(C)C)c2n1,10,-1,-2,0,·,·
COc1ccc(OC(C)C(=O)Nc2cc(C)ccc2C)cc1 (stereo unspecified),-3,5.0*,9,0,2,1
Nc1ncc([N+](=O)[O-])c(Oc2ccccc2F)n1,5,0,-1,0,·,·
O=S(=O)(c1cccc2ccccc12)N1CCN(c2ccc(F)cc2)CC1,0,19*,-5,0,0,-6
CCCCCCCCCCCCCCCCOP(=O)(O)OCC[N+](C)(C)C,-13,11*!,5,0,0,6
CCOC(CNC(=O)c1ccc2cc[nH]c2c1)(OCC)c1ccncc1,5,7.3*,-6,0,-1,-2
CC(C)CN(CCCNC(=O)C1CC(=O)N(C2CCCC2)C1)CC(C)C (stereo unspecified),10,0,0,0,·,·
CCCCCCCC(=O)N/N=C/c1ccccc1OC,-4,17*,6,0,-1,-8
FC(F)(F)c1cccc(CNc2ccnc(-c3ccccc3)n2)c1,11,5.0*!,37*!,0,1,-4
CC(=O)N1CCc2ccc(S(=O)(=O)N3CCCc4ccccc43)cc21,5,6.7*,54*,0,0,2
SMILES,MITF primary,GPR151 activ,TEAD-YAP block,FBW7 act,GPR151 conf act,GPR119 counter
Cc1cc(S(=O)(=O)N2CCCCCC2)ccc1-n1cnnn1,9,0,-4,0,·,·
Cc1cccc(-n2cnc3cc(C(=O)NCc4ccc5c(c4)OCO5)ccc32)c1,15,7.0*,5,0,-1,-7
CCCn1cnc2sc(C(=O)Nc3ccccc3OC)c(C)c2c1=O,0,11*,-8,0,-1,-12
Nc1cc2c(cc1C(=O)c1cccc(Br)c1)OCCO2,-2,5.4*,5,0,0,3
CCOC(=O)C1CCN(c2c(NCCCc3ccccc3)c(=O)c2=O)CC1,4,9.9*,-4,0,0,4
Cc1cc(O)c2c(C)c(CC(=O)NCc3ccccc3)c(=O)oc2c1,8,2,12,0,·,·
COc1cc(NS(=O)(=O)c2ccc(NC(=O)Cc3nn(C)c(=O)c4ccccc34)cc2)nc(OC)n1,12,0,3,0,·,·
COC(=O)c1ccc(C2C3=C(CC(C)(C)CC3=O)N(c3cccc(C(F)(F)F)c3)C3=C2C(=O)CC(C)(C)C3)cc1,2,6.8*,8,0,1,-4
CCOc1ccc(S(=O)(=O)NCC(c2ccco2)S(=O)(=O)c2ccc(C)cc2)cc1 (stereo unspecified),11,8.4*,0,0,-1,-11
CCOC(=O)C1C(=O)CC(C)(O)C(C(=O)OCC)C1c1ccc2c(c1)OCO2 (stereo unspecified),-2,5.1*,-3,0,-1,-6
O=c1[nH]cc(N=Cc2ccc([N+](=O)[O-])cc2)c(=O)[nH]1,-2,6.5*,-9,0,-1,-1
Cc1nn(-c2ccccc2)c(Cl)c1C(=O)NCc1cccnc1,4,0,-2,0,·,·
COc1ccc(CN2CCN(Cc3cccc(C)c3)CC2)c(OC)c1OC,33,1,2,0,·,·
S=C1NC2(CCCCC2)NN1c1ccccc1,13,6.6*,4,0,0,-10
COc1ccc(C2CC(=O)C3=C(C2)Nc2ccccc2N(C(C)=O)C3c2cccc(F)c2)cc1 (stereo unspecified),7,0,-2,0,·,·
[Zn+2].c1ccc2c(c1)-c1nc-2nc2[n-]c(nc3nc(nc4[n-]c(n1)c1ccccc41)-c1ccccc1-3)c1ccccc21,2,11*,9,1,0,-3
N#Cc1ccc2c(c1)N(Cc1ccc(F)cc1)C(=O)C1CCCN21 (stereo unspecified),3,1,2,0,·,·
NC(=O)CCN(CCC(N)=O)S(=O)(=O)c1ccccc1,14,6.6*,-2,0,-1,-4
O=C(CSc1nnnn1-c1ccccc1)Nc1ccc(OC(F)(F)F)cc1,12,7.7*,6,0,0,5
COc1ccc(-c2csc(N3N=C(c4ccc(C)cc4)CC3c3ccc(Cl)cc3)n2)cc1Br (stereo unspecified),14,1,-4,0,·,·
Cc1ccccc1N(C)C(=O)Cc1c(C(=O)O)[nH]c2ccccc12,38,5.5*,9,0,0,-9
O=C(N/N=C\c1c(O)ccc2ccccc12)c1cncc(Br)c1,-1,-1,9,-1,·,·
CC1=C(C(=O)OCC(C)C)C(c2ccc3c(c2)OCO3)NC(=O)N1 (stereo unspecified),11,5.9*,-2,0,0,5
O=C(CCCn1c(=S)[nH]c2cc3c(cc2c1=O)OCO3)NCc1cccc(Cl)c1,6,5.3*,5,0,0,9
